Measurements as given in PubChem BioAssay (NCI).
Compounds without any hit were thinned out: in the full panel of roughly 83,000, 20% have a hit.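 Plates (96-well) were seeded with cells, treated with compound at one concentration, and incubated for 48 hours before percent growth was determined.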 Unmarked numbers belong to inactive results. Active and inactive are the calls of the source. Rule for the calls: active = growth percent below 10; inactive = the rest.

What was measured:
Experiment in all cases: NCI-60 one-dose screen, 48 h (100 = growth as untreated, 0 = no growth, -100 = all killed)
Details in all cases: 10 µM unless noted
[1] = tested on: NCI-H23 lung
[2] = tested on: HOP-62 NSCLC
[3] = tested on: NCI-H460 lung
[4] = tested on: HOP-92 NSCLC
[5] = tested on: NCI-H522 lung
[6] = tested on: A549/ATCC NSCLC
[7] = tested on: 786-0 renal
[8] = tested on: COLO 205 colon
[9] = tested on: DU-145 prostate
[10] = tested on: K-562 leukemia
[11] = tested on: MALME-3M melanoma
[12] = tested on: MDA-MB-231 breast
[13] = tested on: RXF 393 renal
[14] = tested on: SF-268 CNS
[15] = tested on: SF-295 CNS
[16] = tested on: SF-539 CNS
[17] = tested on: UACC-257 melanoma
[18] = tested on: M14 melanoma
[19] = tested on: NCI-H322M lung

SMILES | growth [1] | growth [2] | growth [3] | growth [4] | growth [5] | growth [6] | growth [7] | growth [8] | growth [9] | growth [10] | growth [11] | growth [12] | growth [13] | growth [14] | growth [15] | growth [16] | growth [17] | growth [18] | growth [19]
O=C(/C=C/c1ccccc1)Nc1ncc(Cc2ccccc2)s1 | 24.8% | 13.7% | 2.22% (active) | 85.7% | -4.58% (active) | 22.1% | 24.5% | 8.42% (active) | 16% | 10.5% | 44.3% | 33.4% | 10.9% | 39.4% | -10.7% (active) | -22.2% (active) | 48.3% | 5.78% (active) | –
Cn1c(O)c(C(/C=C/c2ccccc2)=Nc2ccccc2N)c(=O)n(C)c1=O | 94.2% | 105% | 104% | 82.4% | 90.3% | 103% | 103% | 95% | 117% | 55.9% | 118% | 91.4% | 109% | 114% | 105% | 107% | 106% | 104% | 105%
COc1cc(-c2cc(-c3ccc(Nc4ncnc5cc(Cl)ccc45)cc3)nc(N3CCN(C)CC3)n2)cc(OC)c1OC | 108% | 94.4% | 100% | 77.7% | 85.8% | 89.2% | 45.2% | 90.6% | 98.9% | 56% | 71% | 51.7% | -1.57% (active) | 76.9% | 111% | 32.9% | 117% | 80.8% | 104%
Clc1ccc(-c2nc(-c3c[nH]c4ncccc34)cs2)cc1 | 35% [100 µM] | 6.83% [100 µM] (active) | 72.5% [100 µM] | -42.4% [100 µM] (active) | 71.7% [100 µM] | 55.2% [100 µM] | 34.6% [100 µM] | 93.2% [100 µM] | 79.6% [100 µM] | 100% [100 µM] | 73% [100 µM] | 31.1% [100 µM] | 18.5% [100 µM] | 40.9% [100 µM] | 18.6% [100 µM] | 20.6% [100 µM] | 105% [100 µM] | 70.3% [100 µM] | 61.7% [100 µM]
CN(C)c1ccc(/C=C/C(=O)c2ccc(Nc3nc(Nc4ccc(F)cc4)nc(Nc4ccc(Cl)cc4)n3)cc2)cc1 | 73.3% | 78.3% | 62.7% | 51.3% | 56.4% | 53% | 71.2% | 64.2% | 84.4% | 23.7% | 64.3% | 80.1% | 22.4% | 84.1% | 44.8% | 82.2% | 82.2% | 54% | 95.7%
C#CC#CC#CC#CC#CC#CC#CC#CCC1OCC(COC(=O)O[C@@H](C(=O)O[C@H]2C[C@@]3(O)[C@@H](OC(=O)c4ccccc4)[C@@H]4[C@]5(OC(C)=O)CO[C@@H]5C[C@H](O)[C@@]4(C)C(=O)[C@H](OC(C)=O)C(=C2C)C3(C)C)[C@@H](NC(=O)c2ccccc2)c2ccccc2)O1 (stereo partly specified) | 35.2% | 30.4% | 5.88% (active) | 58.2% | 24.3% | 18.7% | 32.1% | 12.6% | 6.68% (active) | 12.6% | 41.9% | 20% | -9.54% (active) | 34.4% | 4.59% (active) | -0.927% (active) | 53% | -22% (active) | 29.1%
CCCCCCCCCCCCCCCCCCOc1ccccc1CC(=O)NCC[N+]1(C)CCOCC1 | 67.8% | 53% | 45.7% | -2.9% (active) | 30.8% | 55.6% | 2.4% (active) | 37.6% | 65.5% | 15.7% | 58.9% | 54.1% | -39.4% (active) | 41.5% | 62.8% | 54.5% | 99.4% | 69.6% | 65.2%
Oc1c(Cl)cc(Cl)c2ccc(Cn3cc(-c4cccc(C(F)(F)F)c4)nn3)nc12 | 90% | 97.5% | 101% | 55.8% | -3.26% (active) | 97.9% | 95.6% | 92.9% | 63% | 5.87% (active) | 75.8% | 101% | 33.7% | 88.9% | 99% | 75.2% | 69.1% | 62.4% | 102%
